Results on six molecules are retold here after ChEMBL document CHEMBL1961873, “Compounds: GSK PKIS; Assays: Nanosyn kinase panel” (2012).

For assay [1], the target named is 5'-AMP-activated protein kinase catalytic subunit alpha-2 (Homo sapiens) (UniProt P54646). The following applies: at 1 µM.
For assay [2], the target named is T1, NUAK family SNF1-like kinase 1 (Homo sapiens) (UniProt O60285).
T1 sequence (whole entry): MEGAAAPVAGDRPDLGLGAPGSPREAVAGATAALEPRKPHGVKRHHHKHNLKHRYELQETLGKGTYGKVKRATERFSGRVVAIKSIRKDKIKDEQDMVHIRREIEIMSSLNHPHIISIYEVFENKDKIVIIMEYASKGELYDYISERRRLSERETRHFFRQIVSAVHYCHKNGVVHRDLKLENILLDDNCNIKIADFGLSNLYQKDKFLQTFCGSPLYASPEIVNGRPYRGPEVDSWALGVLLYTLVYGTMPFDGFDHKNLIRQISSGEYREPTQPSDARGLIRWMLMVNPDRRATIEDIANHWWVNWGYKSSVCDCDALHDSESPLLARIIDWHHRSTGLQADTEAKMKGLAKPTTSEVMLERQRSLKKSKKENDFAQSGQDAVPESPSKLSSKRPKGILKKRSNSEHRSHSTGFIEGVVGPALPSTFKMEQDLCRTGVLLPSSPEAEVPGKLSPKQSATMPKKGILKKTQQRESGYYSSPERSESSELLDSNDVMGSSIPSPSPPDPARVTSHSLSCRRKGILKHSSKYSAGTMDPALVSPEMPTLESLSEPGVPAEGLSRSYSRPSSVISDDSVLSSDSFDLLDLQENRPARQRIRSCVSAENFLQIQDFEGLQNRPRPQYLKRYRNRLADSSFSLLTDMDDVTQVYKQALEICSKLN
The note with it: at 0.1 µM.

For assay [3], the target named is T1, NUAK family SNF1-like kinase 1 (Homo sapiens). The note with it: at 1 µM.
For assay [4], the target named is T2, Serine/threonine-protein kinase BRSK1 (Homo sapiens) (UniProt Q8TDC3).
T2 sequence (whole entry): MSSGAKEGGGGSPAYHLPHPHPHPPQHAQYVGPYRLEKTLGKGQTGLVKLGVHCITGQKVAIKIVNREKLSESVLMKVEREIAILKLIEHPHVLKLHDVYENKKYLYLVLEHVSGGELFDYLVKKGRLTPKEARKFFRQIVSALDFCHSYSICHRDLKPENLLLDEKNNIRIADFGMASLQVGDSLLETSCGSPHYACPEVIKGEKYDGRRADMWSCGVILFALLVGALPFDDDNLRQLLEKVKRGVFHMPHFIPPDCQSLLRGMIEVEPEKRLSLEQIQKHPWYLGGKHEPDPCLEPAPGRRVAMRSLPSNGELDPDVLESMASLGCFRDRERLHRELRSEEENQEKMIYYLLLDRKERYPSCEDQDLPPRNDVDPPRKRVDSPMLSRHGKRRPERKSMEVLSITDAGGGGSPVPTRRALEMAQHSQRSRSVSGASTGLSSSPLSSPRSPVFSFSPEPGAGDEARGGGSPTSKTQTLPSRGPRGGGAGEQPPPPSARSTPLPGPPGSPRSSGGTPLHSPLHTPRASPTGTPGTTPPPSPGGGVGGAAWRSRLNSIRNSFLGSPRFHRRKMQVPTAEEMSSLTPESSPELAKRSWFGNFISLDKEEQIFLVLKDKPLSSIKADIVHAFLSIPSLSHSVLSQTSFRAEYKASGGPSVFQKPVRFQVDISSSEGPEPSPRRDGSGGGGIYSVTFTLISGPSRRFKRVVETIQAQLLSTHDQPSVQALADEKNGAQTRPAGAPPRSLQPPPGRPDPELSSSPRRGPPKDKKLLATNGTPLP
The note with it: at 0.1 µM.

The target of assay [5] is T2, Serine/threonine-protein kinase BRSK1 (Homo sapiens). The following applies: at 1 µM.
In assay [6] the target is T3, Serine/threonine-protein kinase BRSK2 (Homo sapiens) (UniProt Q8IWQ3).
T3 sequence (whole entry): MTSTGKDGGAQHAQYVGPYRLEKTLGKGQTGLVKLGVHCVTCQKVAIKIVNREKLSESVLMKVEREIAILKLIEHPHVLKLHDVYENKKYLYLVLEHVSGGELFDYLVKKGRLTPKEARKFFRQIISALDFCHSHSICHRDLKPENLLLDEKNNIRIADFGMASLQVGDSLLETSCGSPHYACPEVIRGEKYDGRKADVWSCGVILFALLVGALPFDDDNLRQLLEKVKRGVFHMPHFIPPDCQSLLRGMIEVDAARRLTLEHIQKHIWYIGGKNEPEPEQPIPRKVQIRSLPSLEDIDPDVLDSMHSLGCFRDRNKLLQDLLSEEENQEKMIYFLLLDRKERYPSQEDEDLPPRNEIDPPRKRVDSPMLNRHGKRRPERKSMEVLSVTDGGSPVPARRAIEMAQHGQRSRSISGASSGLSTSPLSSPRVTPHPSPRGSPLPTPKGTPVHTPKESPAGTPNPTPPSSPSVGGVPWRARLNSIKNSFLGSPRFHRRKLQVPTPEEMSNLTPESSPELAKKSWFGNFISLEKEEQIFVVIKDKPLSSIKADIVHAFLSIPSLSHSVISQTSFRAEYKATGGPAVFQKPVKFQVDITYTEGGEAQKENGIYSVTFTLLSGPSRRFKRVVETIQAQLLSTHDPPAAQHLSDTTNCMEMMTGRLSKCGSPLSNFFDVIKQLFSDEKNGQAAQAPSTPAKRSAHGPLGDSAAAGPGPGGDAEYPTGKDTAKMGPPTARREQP
The note with it: at 0.1 µM.

Assay [7] concerns the target T3, Serine/threonine-protein kinase BRSK2 (Homo sapiens). The note with it: at 1 µM.
The target in assay [8] is Calcium/calmodulin-dependent protein kinase type 1D (Homo sapiens) (UniProt Q8IU85). The note with it: at 0.1 µM.
For assay [9] the target is unchanged. The following applies: at 1 µM.
In assay [10] the target is Calcium/calmodulin-dependent protein kinase type II subunit alpha (Homo sapiens) (UniProt Q9UQM7). The following applies: at 0.1 µM.
For assay [11] the target is unchanged. The note with it: at 1 µM.
Assay [12] addresses Calcium/calmodulin-dependent protein kinase type II subunit delta (Homo sapiens) (UniProt Q13557). The note with it: at 0.1 µM.
For assay [13] the target is unchanged. The note with it: at 1 µM.
The target in assay [14] is T4, Calcium/calmodulin-dependent protein kinase type IV (Homo sapiens) (UniProt Q16566).
T4 sequence (whole entry): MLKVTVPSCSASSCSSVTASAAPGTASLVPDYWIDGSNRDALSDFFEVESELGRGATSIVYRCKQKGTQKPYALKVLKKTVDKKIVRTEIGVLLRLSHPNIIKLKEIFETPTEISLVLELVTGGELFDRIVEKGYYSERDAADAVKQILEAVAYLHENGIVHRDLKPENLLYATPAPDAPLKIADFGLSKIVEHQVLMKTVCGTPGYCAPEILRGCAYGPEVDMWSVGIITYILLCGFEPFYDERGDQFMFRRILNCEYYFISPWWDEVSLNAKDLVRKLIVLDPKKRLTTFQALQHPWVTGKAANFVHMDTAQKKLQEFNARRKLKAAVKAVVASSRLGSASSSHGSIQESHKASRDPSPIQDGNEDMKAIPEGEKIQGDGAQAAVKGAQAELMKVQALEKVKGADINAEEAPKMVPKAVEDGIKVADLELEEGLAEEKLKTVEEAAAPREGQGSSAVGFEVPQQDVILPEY
The following applies: at 0.1 µM.

For assay [15], the target named is T4, Calcium/calmodulin-dependent protein kinase type IV (Homo sapiens). The note with it: at 1 µM.
In assay [16] the target is T5, Serine/threonine-protein kinase Chk1 (Homo sapiens) (UniProt O14757).
T5 sequence (whole entry): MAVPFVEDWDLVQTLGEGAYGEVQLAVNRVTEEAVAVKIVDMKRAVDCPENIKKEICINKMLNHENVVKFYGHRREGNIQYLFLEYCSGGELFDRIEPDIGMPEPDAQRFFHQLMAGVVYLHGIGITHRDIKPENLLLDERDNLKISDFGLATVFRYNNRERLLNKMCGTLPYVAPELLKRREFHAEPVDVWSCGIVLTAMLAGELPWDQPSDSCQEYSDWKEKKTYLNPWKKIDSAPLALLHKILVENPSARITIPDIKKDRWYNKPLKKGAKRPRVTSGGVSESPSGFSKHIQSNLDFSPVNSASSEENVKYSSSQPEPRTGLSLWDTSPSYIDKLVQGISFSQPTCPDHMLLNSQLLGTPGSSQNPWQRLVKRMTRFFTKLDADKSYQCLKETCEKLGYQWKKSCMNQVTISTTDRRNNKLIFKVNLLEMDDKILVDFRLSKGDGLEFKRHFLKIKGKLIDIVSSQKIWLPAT
The note with it: at 0.1 µM.

Assay [17] deals with T5, Serine/threonine-protein kinase Chk1 (Homo sapiens). The note with it: at 1 µM.
Assay [18] deals with Serine/threonine-protein kinase Chk2 (Homo sapiens) (UniProt O96017). The note with it: at 0.1 µM.
For assay [19] the target is unchanged. The note with it: at 1 µM.
Assay [20] deals with Death-associated protein kinase 1 (Homo sapiens) (UniProt P53355). The note with it: at 0.1 µM.
Chain of Death-associated protein kinase 1 (Homo sapiens) (P53355 whole entry, looked up): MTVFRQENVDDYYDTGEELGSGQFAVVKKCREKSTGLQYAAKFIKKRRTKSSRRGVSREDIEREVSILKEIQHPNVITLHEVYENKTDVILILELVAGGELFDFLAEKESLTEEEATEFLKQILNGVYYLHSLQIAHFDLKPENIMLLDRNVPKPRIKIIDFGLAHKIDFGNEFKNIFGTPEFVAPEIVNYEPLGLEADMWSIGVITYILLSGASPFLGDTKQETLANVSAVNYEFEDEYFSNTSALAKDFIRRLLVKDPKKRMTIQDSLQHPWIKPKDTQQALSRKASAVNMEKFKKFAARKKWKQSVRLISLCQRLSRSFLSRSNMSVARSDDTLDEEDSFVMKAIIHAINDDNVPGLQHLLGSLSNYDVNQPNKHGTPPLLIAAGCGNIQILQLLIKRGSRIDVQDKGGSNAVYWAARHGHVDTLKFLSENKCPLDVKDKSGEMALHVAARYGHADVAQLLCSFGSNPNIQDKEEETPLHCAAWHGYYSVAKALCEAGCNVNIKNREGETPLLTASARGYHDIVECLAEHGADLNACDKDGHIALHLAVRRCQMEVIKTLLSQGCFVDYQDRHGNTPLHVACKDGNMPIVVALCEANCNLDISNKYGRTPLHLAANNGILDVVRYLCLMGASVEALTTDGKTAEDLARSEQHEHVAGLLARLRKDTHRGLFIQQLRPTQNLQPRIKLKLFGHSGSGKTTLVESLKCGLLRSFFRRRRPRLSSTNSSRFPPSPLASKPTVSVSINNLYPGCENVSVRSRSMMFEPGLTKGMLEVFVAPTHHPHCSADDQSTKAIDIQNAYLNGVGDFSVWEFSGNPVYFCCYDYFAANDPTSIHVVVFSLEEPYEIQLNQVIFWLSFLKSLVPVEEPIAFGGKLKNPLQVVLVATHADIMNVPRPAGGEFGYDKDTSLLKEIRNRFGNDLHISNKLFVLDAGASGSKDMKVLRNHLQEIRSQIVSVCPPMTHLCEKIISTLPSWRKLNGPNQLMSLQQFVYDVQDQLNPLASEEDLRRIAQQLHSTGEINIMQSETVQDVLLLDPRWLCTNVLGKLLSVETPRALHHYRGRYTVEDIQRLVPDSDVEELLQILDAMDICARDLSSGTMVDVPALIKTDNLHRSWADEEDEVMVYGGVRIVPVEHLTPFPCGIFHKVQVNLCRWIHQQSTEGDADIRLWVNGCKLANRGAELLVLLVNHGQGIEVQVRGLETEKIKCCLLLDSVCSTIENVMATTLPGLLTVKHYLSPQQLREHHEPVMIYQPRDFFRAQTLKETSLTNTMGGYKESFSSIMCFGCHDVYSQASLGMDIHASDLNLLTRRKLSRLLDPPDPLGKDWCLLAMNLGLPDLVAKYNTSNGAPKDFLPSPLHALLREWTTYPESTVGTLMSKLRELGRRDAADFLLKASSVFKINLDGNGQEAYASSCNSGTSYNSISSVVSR

Chain of Calcium/calmodulin-dependent protein kinase type II subunit delta (Homo sapiens) (Q13557 whole entry): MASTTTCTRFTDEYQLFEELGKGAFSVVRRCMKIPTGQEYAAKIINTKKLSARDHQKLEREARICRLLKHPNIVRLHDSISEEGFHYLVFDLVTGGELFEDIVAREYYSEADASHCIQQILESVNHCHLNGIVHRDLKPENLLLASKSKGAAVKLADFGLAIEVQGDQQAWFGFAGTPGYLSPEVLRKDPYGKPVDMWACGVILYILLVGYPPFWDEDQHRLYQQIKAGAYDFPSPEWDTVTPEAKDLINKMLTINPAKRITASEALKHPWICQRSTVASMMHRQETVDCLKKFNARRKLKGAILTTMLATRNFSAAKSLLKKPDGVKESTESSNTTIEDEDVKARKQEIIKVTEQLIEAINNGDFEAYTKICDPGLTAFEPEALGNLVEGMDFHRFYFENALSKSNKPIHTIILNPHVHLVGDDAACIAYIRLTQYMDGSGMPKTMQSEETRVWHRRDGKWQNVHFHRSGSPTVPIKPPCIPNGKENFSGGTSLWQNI
Chain of Calcium/calmodulin-dependent protein kinase type 1D (Homo sapiens) (Q8IU85 whole entry, looked up): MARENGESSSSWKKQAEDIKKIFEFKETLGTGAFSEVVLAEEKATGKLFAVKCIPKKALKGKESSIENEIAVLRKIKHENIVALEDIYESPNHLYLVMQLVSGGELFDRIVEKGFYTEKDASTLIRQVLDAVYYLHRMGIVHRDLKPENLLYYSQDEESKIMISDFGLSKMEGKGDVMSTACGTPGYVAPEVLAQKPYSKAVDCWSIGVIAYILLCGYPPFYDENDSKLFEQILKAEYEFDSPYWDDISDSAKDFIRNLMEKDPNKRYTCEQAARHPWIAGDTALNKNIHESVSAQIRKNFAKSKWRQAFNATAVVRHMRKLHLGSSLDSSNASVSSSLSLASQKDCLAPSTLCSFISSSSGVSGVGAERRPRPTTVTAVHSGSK
Chain of Calcium/calmodulin-dependent protein kinase type II subunit alpha (Homo sapiens) (Q9UQM7 whole entry): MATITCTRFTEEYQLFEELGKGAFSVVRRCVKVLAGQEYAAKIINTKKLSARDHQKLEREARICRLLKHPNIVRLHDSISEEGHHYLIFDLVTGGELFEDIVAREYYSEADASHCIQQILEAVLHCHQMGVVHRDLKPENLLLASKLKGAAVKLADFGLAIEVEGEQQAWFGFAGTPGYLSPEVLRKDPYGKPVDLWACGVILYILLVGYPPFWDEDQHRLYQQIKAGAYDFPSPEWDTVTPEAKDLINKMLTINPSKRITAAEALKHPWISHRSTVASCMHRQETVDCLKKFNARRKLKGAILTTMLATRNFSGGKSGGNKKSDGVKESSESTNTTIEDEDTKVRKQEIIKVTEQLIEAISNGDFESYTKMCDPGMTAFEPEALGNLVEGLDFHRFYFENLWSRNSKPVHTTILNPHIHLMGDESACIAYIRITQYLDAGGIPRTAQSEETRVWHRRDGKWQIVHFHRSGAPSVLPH
Chain of Serine/threonine-protein kinase Chk2 (Homo sapiens) (O96017 whole entry): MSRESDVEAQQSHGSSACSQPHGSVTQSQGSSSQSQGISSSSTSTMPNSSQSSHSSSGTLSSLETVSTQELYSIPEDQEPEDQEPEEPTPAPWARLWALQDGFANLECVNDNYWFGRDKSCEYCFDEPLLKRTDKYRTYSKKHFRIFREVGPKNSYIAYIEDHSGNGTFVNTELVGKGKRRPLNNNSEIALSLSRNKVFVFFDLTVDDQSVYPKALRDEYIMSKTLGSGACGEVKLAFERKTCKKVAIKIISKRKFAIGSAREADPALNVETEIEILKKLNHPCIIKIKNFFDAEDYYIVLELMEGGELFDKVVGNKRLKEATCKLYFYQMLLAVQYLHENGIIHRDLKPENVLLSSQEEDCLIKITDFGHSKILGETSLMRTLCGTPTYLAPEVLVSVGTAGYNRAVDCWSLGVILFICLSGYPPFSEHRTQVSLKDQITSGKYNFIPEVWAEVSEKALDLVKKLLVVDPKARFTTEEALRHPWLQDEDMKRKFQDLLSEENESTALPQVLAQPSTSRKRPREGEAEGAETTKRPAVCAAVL
Chain of 5'-AMP-activated protein kinase catalytic subunit alpha-2 (Homo sapiens) (P54646 whole entry, looked up): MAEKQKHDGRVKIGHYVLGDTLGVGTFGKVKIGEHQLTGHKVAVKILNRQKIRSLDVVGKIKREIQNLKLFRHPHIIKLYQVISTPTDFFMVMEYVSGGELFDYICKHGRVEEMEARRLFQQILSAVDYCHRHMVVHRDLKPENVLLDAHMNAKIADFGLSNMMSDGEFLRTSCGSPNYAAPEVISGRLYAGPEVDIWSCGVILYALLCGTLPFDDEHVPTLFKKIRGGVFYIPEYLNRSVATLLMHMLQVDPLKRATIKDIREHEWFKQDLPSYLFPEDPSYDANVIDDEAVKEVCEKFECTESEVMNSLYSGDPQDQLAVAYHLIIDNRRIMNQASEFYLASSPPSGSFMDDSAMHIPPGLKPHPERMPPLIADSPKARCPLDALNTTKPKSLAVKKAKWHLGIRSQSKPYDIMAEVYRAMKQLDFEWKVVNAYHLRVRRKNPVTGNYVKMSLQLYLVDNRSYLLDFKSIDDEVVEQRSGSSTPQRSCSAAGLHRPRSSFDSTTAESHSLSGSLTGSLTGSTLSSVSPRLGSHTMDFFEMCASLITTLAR

With `CCOc1ccc2c(-c3ccnc(Nc4cccc(C(F)(F)F)c4)n3)cnn2n1`, the inhibition in assay [1] was 2.74%; in assay [2] it was 2.71%; in assay [3] it was 7.44%; in assay [4] it was 1.14%; in [5], 4.56%; in [6] it was 3.01%. Further, the inhibition in assay [7] was 2.66%; in [8] it was 1%; in [9], 1.1%; in assay [10] it was 0.19%; in assay [11], -2.29%; in assay [12] it was 2.41%. In addition, the inhibition was 0.44% in assay [13]; 1.94% in assay [14]; -1% in assay [15]; 3.49% in assay [16]; 3.51% in assay [17]; 1.55% in assay [18]. In addition, the inhibition in [19] was 1.92%; in assay [20], 3.1%.
As to `COc1cc2ncn(-c3cc(OCc4ccccc4C(F)(F)F)c(C(=O)N(C)C)s3)c2cc1OC`, the inhibition in assay [1] is 1.18%; in assay [2], 1.04%; in [3] it was 14.8%; in assay [4] it was -0.38%; in [5], 2.7%; in assay [6], 0.49%. Moreover, the inhibition in assay [7] was 8.59%; in assay [8] it was -0.9%; in assay [9], 0.6%; in assay [10] it was -1.75%; in assay [11] it was -0.49%; in [12], -1.72%. For the same molecule, the inhibition is 1.17% in [13]; 0.72% in assay [14]; 3.28% in assay [15]; -1.48% in [16]; 1.32% in assay [17]; -0.7% in assay [18]. Also, the inhibition in assay [19] was -0.07%; in assay [20], -0.75%.
`CCc1nn2ncccc2c1-c1ccnc(NC2CC2)n1`: the inhibition in [1] was 2.42%; in [2] it was -1.38%; in assay [3], 1.14%; in assay [4] it was 3.05%; in [5] it was 1.03%; in [6] it was 1.62%. Besides, the inhibition was determined as 4.01% in assay [7]; 1.12% in assay [8]; 2.41% in assay [9]; 2.89% in assay [10]; 3.03% in assay [11]; 2.51% in [12]. The inhibition came out at 4.18% in assay [13]; 3.71% in assay [14]; 2.48% in assay [15]; 2.02% in assay [16]; 2.69% in assay [17]; 1.64% in assay [18]. Besides, the results for the inhibition in assay [19] and in [20] were 3.66% and 3.5%, respectively.
For `CCCN1CCC(c2ccc(Nc3nc(Nc4cc(F)ccc4C(N)=O)c4cc[nH]c4n3)c(OC)c2)CC1`, the inhibition in assay [1] was determined as 13.2%; in [2], 31.8%; in [3], 62.8%; in assay [4], 0.82%; in [5], 2.49%; in assay [6] it was 2.24%. In addition, the inhibition in assay [7] came out at 6.88%; in [8], 22.9%; in assay [9], 71.5%; in assay [10], 8.79%; in assay [11] it was 43.6%; in [12] it was 20.9%. The inhibition in [13] was determined as 71%; in assay [14], 7.54%; in assay [15], 37.9%; in [16], 0.91%; in [17] it was 10.7%; in assay [18], 58.3%. Moreover, the inhibition in assay [19] is 80.9%; in [20] it was 3.52%.
With `Cc1cccc2c1NC(=O)/C2=N\Nc1ccc(S(N)(=O)=O)cc1`, the inhibition was determined as 4.04% in [1]; 4.52% in assay [2]; 19% in [3]; 1.12% in assay [4]; 3.16% in assay [5]; 0.94% in assay [6]. Moreover, the inhibition was determined as 4.49% in assay [7]; 0.23% in [8]; 1.75% in assay [9]; 4.56% in assay [10]; 3.33% in [11]; 3.36% in assay [12]. Besides, the inhibition in [13] is 3.56%; in assay [14] it was 0.62%; in assay [15], 1.1%; in [16] it was 0.95%; in assay [17], 5.04%; in assay [18], 1.68%. Also, the inhibition was determined as 2.64% in [19] and 3.69% in assay [20].
Regarding `COc1ccc(-c2nn3ncccc3c2-c2ccnc(Nc3ccc4c(c3)OCCO4)n2)cc1`, the inhibition in [1] is 0.38%; in [2], -0.71%; in assay [3], 2.67%; in [4] it was -0.94%; in [5] it was 2.44%; in [6], 0.33%. Besides, the inhibition in [7] was 1.64%; in assay [8], 9.78%; in assay [9], 0.03%; in assay [10] it was 0.38%; in [11] it was -2.04%; in [12] it was 0.97%. Moreover, the inhibition in [13] was 0.2%; in [14] it was 1.75%; in [15] it was -0.47%; in [16], -2.62%; in assay [17], -1.19%; in assay [18] it was -1.05%. The values for the inhibition in assay [19] and in assay [20] were 0.02% and 2.51%, respectively.

The term inhibition denotes the change of the read-out against control, counted positive when it falls.
